Measurements reported in PubChem BioAssay (NCI).
About 83,000 compounds went through this panel and 20% of them were active in at least one assay; those are over-represented in the sample as a whole.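 Step 1: grow cells in 96-well plates. Step 2: add test compound at a single concentration. Step 3: incubate 48 h. Step 4: record percent growth.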 Calls of active or inactive are those of the source. The calls were made as follows: active = growth percent below 10; inactive = the rest.

system: LOX IMVI melanoma; experiment: NCI-60 one-dose screen, 48 h (100 = growth as untreated, 0 = no growth, -100 = all killed); conditions: 10 µM unless noted

Compound	growth
CCN(CC)c1nc(SCC(=O)Nc2nc3ccc(C)cc3s2)nc(-c2ccccc2)c1C#N	98% (inactive)
Cn1cc(-c2csc(-c3cccc(F)c3)n2)c2cccnc21	-54.3% [100 µM] (active)
CCN1CCN(c2cc(C)nc(NCc3cc(Nc4ccnc5cc(Cl)ccc45)ccc3F)n2)CC1	8.07% (active)
CSc1n(Cc2ccc3ccccc3c2)c(C)c[n+]1Cc1ccc2ccccc2c1	-91.5% (active)
NC(=N\N=C/c1cccc([N+](=O)[O-])c1)/C(N)=N\N=C/c1cccc([N+](=O)[O-])c1	82% (inactive)
COc1ccc(-c2csc(C3=C(O)CN(C(C)C)C3=N)n2)cc1OC	94.1% (inactive)
COc1ccc(-c2ccc3c(c2)sc2nc(-c4ccc(F)cc4)cn23)cc1	102% (inactive)
Cc1ccc(S(=O)(=O)NCC[C@@H]2C[C@H]2c2cc3ccccc3s2)cc1	96.7% (inactive)
Cc1cccc(NC(=O)CSc2nc3ccccc3[nH]2)c1	96.8% (inactive)
C[n+]1cc2cc(C(N)=O)[nH]c3c(=N)c(Cl)c(N)c1c23	64.2% (inactive)
CCN(CC)CCCNc1ccc(Nc2ccc(OC)cc2)cc1	86.4% (inactive)
O=C1C=C[C@]2(C[C@@H](c3cccc(C(F)(F)F)c3)O[C@@H](c3cccc(C(F)(F)F)c3)O2)O1	-84.6% (active)
Cc1nc2c(c(N3CCCc4ccccc43)n1)CCC2	21.2% (inactive)
Cc1cc(Cl)nc(NCc2cc(Nc3ccnc4cc(Cl)ccc34)ccc2F)n1	10.4% (inactive)
COc1ccc(NC(=O)CSc2nnc(-c3cc(-c4ccc(S(N)(=O)=O)cc4)nc4ccccc34)n2-c2ccccc2)cc1	90.3% (inactive)
COc1ccc(-c2nc3ccc4[nH]ncc4c3c3c2CCCC3)cc1B(O)O	40.4% (inactive)
CC/C=C\C[C@H](O)C/C=C1/C(=O)C=C[C@@H]1C/C=C\CCCCO	-68.9% (active)
O=C(/C=C/c1c(Cl)nc2sccn12)c1nccs1	89.1% (inactive)
O=c1[nH]ccc2nc(N3CCC(O)CC3)nc(Nc3ccc(N4CCOCC4)cc3)c12	46.4% (inactive)

Compound	growth
COc1ccc2c(c1)CCCN2c1c2ccccc2nc2ccccc12	12.2% (inactive)
COc1ccc(N=C(c2ccccc2)C2C(=O)c3ccccc3C2=O)cc1	75.4% (inactive)
Cc1c(O)cc(-c2cnc(N/N=C\c3ccc(Cl)cc3)s2)c(O)c1C	62.2% (inactive)
NS(=O)(=O)c1ccc(-n2nc(C(=O)N/N=C\c3ccc(F)cc3)cc2-c2ccc(Cl)cc2)cc1	90.9% (inactive)
CCN1CCN(c2nc(C)cc(NCc3cc(Nc4ccnc5cc(Cl)ccc45)ccc3F)n2)CC1	-81.5% (active)
COc1ccc2[nH]c(O)c(/C=c3/cc4c(c(-c5ccc(F)c(OC)c5)n3)=Nc3ccccc3-4)c2c1	-17.2% (active)
CCCCCS(=O)(=O)Nc1ccc(C(=O)O)cc1	99.9% (inactive)
CN(C)CC1C(=O)O[C@H]2[C@H]1CC/C(COC(=O)c1cc3ccccc3[nH]1)=C\CC[C@@]1(C)O[C@@H]21 (some centres undefined)	-92.7% (active)
N#CC1=C(c2ccc(Br)cc2)NC(SCC(=O)c2ccc(Br)cc2)NC1=O (centres undefined)	106% (inactive)
O=c1c2c3c(sc2n2c(-c4cn(-c5ccccc5)nc4-c4ccc(Cl)cc4)nnc2n1Cc1ccccc1)CCCC3	72.3% (inactive)
COc1cc(/C=C/C(=O)c2cccc(-n3cc(-c4ccccc4)[nH]c3=O)c2)ccc1O	18.7% (inactive)
CCCCCCCCCOc1c(OC)cc(C2CC(=O)Nc3c2c(C)nn3-c2nc3ccccc3[nH]2)cc1OC (centres undefined)	-95.8% (active)
Cc1ccc2c(c1)Sc1c(ccc3ccccc13)N2	45.6% (inactive)
CC(C)(C)C(CCc1ccc(Cl)cc1)N1CCN(C2CCCCC2)CC1 (centres undefined)	-20.3% (active)
COc1ccc(C2=NN(C(=O)c3cc(OC)c(OC)c(OC)c3)C(c3ccc(Cl)cc3)C2)cc1OC (centres undefined)	31.3% (inactive)
Cc1cc(NCc2cc(Nc3ccnc4cc(Cl)ccc34)ccc2F)nc(N2CCSCC2)n1	-89.2% (active)
N#Cc1c(-c2cccc(Cl)c2)cc(-c2cccc(F)c2)[nH]c1=O	89.6% (inactive)
O=C(CSc1nnc(-c2ccc(NC(=O)c3cccnc3)cc2)o1)N[C@@H](Cc1ccc(O)cc1)C(=O)O	104% (inactive)

system: SK-MEL-28 melanoma; experiment: as above; conditions: 10 µM unless noted

Compound	growth
CCN(CC)c1nc(SCC(=O)Nc2nc3ccc(C)cc3s2)nc(-c2ccccc2)c1C#N	103% (inactive)
Cn1cc(-c2csc(-c3cccc(F)c3)n2)c2cccnc21	-57.8% [100 µM] (active)
CCN1CCN(c2cc(C)nc(NCc3cc(Nc4ccnc5cc(Cl)ccc45)ccc3F)n2)CC1	93.3% (inactive)
CSc1n(Cc2ccc3ccccc3c2)c(C)c[n+]1Cc1ccc2ccccc2c1	-9.19% (active)
NC(=N\N=C/c1cccc([N+](=O)[O-])c1)/C(N)=N\N=C/c1cccc([N+](=O)[O-])c1	77.9% (inactive)
COc1ccc(-c2csc(C3=C(O)CN(C(C)C)C3=N)n2)cc1OC	123% (inactive)
COc1ccc(-c2ccc3c(c2)sc2nc(-c4ccc(F)cc4)cn23)cc1	105% (inactive)
Cc1ccc(S(=O)(=O)NCC[C@@H]2C[C@H]2c2cc3ccccc3s2)cc1	105% (inactive)
Cc1cccc(NC(=O)CSc2nc3ccccc3[nH]2)c1	101% (inactive)
C[n+]1cc2cc(C(N)=O)[nH]c3c(=N)c(Cl)c(N)c1c23	109% (inactive)
CCN(CC)CCCNc1ccc(Nc2ccc(OC)cc2)cc1	101% (inactive)
O=C1C=C[C@]2(C[C@@H](c3cccc(C(F)(F)F)c3)O[C@@H](c3cccc(C(F)(F)F)c3)O2)O1	48.6% (inactive)
Cc1nc2c(c(N3CCCc4ccccc43)n1)CCC2	60.4% (inactive)
Cc1cc(Cl)nc(NCc2cc(Nc3ccnc4cc(Cl)ccc34)ccc2F)n1	94.1% (inactive)
COc1ccc(NC(=O)CSc2nnc(-c3cc(-c4ccc(S(N)(=O)=O)cc4)nc4ccccc34)n2-c2ccccc2)cc1	80.6% (inactive)
COc1ccc(-c2nc3ccc4[nH]ncc4c3c3c2CCCC3)cc1B(O)O	68.1% (inactive)
CC/C=C\C[C@H](O)C/C=C1/C(=O)C=C[C@@H]1C/C=C\CCCCO	16.7% (inactive)
O=C(/C=C/c1c(Cl)nc2sccn12)c1nccs1	104% (inactive)
O=c1[nH]ccc2nc(N3CCC(O)CC3)nc(Nc3ccc(N4CCOCC4)cc3)c12	82.6% (inactive)

Compound	growth
COc1ccc2c(c1)CCCN2c1c2ccccc2nc2ccccc12	47% (inactive)
COc1ccc(N=C(c2ccccc2)C2C(=O)c3ccccc3C2=O)cc1	74.1% (inactive)
Cc1c(O)cc(-c2cnc(N/N=C\c3ccc(Cl)cc3)s2)c(O)c1C	94.4% (inactive)
NS(=O)(=O)c1ccc(-n2nc(C(=O)N/N=C\c3ccc(F)cc3)cc2-c2ccc(Cl)cc2)cc1	98.8% (inactive)
CCN1CCN(c2nc(C)cc(NCc3cc(Nc4ccnc5cc(Cl)ccc45)ccc3F)n2)CC1	-80.3% (active)
COc1ccc2[nH]c(O)c(/C=c3/cc4c(c(-c5ccc(F)c(OC)c5)n3)=Nc3ccccc3-4)c2c1	-51.2% (active)
CCCCCS(=O)(=O)Nc1ccc(C(=O)O)cc1	111% (inactive)
CN(C)CC1C(=O)O[C@H]2[C@H]1CC/C(COC(=O)c1cc3ccccc3[nH]1)=C\CC[C@@]1(C)O[C@@H]21 (some centres undefined)	-59.1% (active)
N#CC1=C(c2ccc(Br)cc2)NC(SCC(=O)c2ccc(Br)cc2)NC1=O (centres undefined)	111% (inactive)
O=c1c2c3c(sc2n2c(-c4cn(-c5ccccc5)nc4-c4ccc(Cl)cc4)nnc2n1Cc1ccccc1)CCCC3	105% (inactive)
COc1cc(/C=C/C(=O)c2cccc(-n3cc(-c4ccccc4)[nH]c3=O)c2)ccc1O	70.2% (inactive)
CCCCCCCCCOc1c(OC)cc(C2CC(=O)Nc3c2c(C)nn3-c2nc3ccccc3[nH]2)cc1OC (centres undefined)	-47.4% (active)
Cc1ccc2c(c1)Sc1c(ccc3ccccc13)N2	84.7% (inactive)
CC(C)(C)C(CCc1ccc(Cl)cc1)N1CCN(C2CCCCC2)CC1 (centres undefined)	83.1% (inactive)
COc1ccc(C2=NN(C(=O)c3cc(OC)c(OC)c(OC)c3)C(c3ccc(Cl)cc3)C2)cc1OC (centres undefined)	46.1% (inactive)
Cc1cc(NCc2cc(Nc3ccnc4cc(Cl)ccc34)ccc2F)nc(N2CCSCC2)n1	-64.3% (active)
N#Cc1c(-c2cccc(Cl)c2)cc(-c2cccc(F)c2)[nH]c1=O	97.9% (inactive)
O=C(CSc1nnc(-c2ccc(NC(=O)c3cccnc3)cc2)o1)N[C@@H](Cc1ccc(O)cc1)C(=O)O	108% (inactive)
